The campaign covered roughly 95,000 compounds. About 460 (0.48%) were called active.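 Rule for the calls: active = inhibition above the batch mean plus 3 SD, with images confirmed as a hit by eye (cut at about 37% in these data); inconclusive = inhibition above that limit but hit not confirmed in images; inactive = inhibition not above that limit.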 Many of the other results were omitted from the sample, so actives are more common in it than they were.
Experiment: inhibitors of TNFa-induced VCAM1 expression, primary screen, imaging, HUVEC, TNFa stimulus, immunofluorescence (AID 802);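 note: 0% = TNF-stimulated DMSO wells and 100% = unstimulated control wells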
Conditions: HUVEC TNFa-induced VCAM-1 immunofluorescence, high-content imaging; at 2 µM; hits give high values

| Structure (SMILES) | inhibition |
| --- | --- |
| Cc1cc(NC(=O)CS(=O)(=O)c2cn(C)c3ccccc23)no1 | 28.9% (inactive) |
| Cc1ccccc1NC(=S)Nc1cccc([N+](=O)[O-])c1 | -16.9% (inactive) |
| CC(=O)c1cccc(NC(=O)C2CCCN2S(=O)(=O)c2cccc3nsnc23)c1 (stereo not drawn) | -0.5% (inactive) |
| CCN(CC)CCN1C(=O)C(=O)/C(=C(/O)c2cnn(-c3ccccc3)c2C)C1c1cccs1 (stereo not drawn) | -0.9% (inactive) |
| Cc1cccc2c(=O)n3c(nc12)CCCCC3 | 13.3% (inactive) |
| COc1ccc(N2CCN(Cc3cc(=O)oc4ccc5ccccc5c34)CC2)cc1 | 9.8% (inactive) |
| O=C(Nc1ccn(Cc2ccccc2F)n1)c1ccc(COc2ccc(Cl)cc2Cl)o1 | 4.3% (inactive) |
| Cc1ccc(-n2ncc3c(Nc4cccc(C(=O)O)c4)ncnc32)cc1 | -17% (inactive) |
| Cc1ccc(Nc2nc(C)cc(C)c2C(N)=O)cc1 | 7.1% (inactive) |
| Cc1ccc(-c2nc3ccccc3[nH]2)cc1N | 4.2% (inactive) |
| Cc1ccc(-c2nn(C(C)(C)C)c3ncnc(N)c23)cc1 | 40.8% (active) |
| COCCNC(=O)c1onc(CSc2cccc(C)c2)c1C(=O)O | 13.5% (inactive) |
| O=C1Cc2ccccc2Sc2ccc(Cl)cc21 | 10% (inactive) |
| O=C(Nc1ccccc1)c1nnsc1S(=O)(=O)c1ccc(Cl)cc1 | 59.3% (active) |
| CCCNC(=S)NC1CC2CCCC(C1)N2CC(C)C (stereo not drawn) | 5.3% (inactive) |
| COc1ccc(CCN(Cc2cc3cccc(C)c3[nH]c2=O)C(=O)N2CCCC2)cc1OC | 91.4% (active) |
| CC1=NN(Cc2ccccc2)C(=O)/C1=C/c1ccc(N(C)C)cc1 | 3.7% (inactive) |
| CCc1ccc(Nc2ncc3c(n2)CC(c2ccco2)CC3=O)cc1 (stereo not drawn) | -20.6% (inactive) |
| Cc1cc(C)c2cc(CN(Cc3nnnn3Cc3ccc(F)cc3)C3CCCC3)c(=O)[nH]c2c1 | 1.5% (inactive) |
| Cn1c2c(c(=O)n(C)c1=O)[C@@H]1c3c(ccc4ccccc34)OC[C@@H]1CO2 | -9% (inactive) |
| O=C(CN1CCSCC1)N/N=C/c1ccc(F)cc1 | -11.6% (inactive) |
| Cc1ccc(F)cc1NC(=O)c1cccc(N(C)C)c1 | -5.6% (inactive) |
| COC(=O)C1=C(C(=O)c2ccc(C)cc2)C(c2ccccc2)n2nnnc2N1 (stereo not drawn) | 5.8% (inactive) |
| COc1ccc2oc(C)c(NC(C)=O)c2c1 | 0.3% (inactive) |
| Cc1cc(C)n(-c2nnc(C)n2NC(=O)c2cccc(Cl)c2)n1 | -8.8% (inactive) |

| Structure (SMILES) | inhibition |
| --- | --- |
| CC(C)NC(=O)CSc1nnc(COc2ccccc2Cl)o1 | 6.7% (inactive) |
| CCCNC(=O)NCc1ccc(N2CCCC2=O)cc1 | 3.5% (inactive) |
| CCC1(CC)NC(=O)N(CC(=O)OCC(=O)Nc2ccc(C(F)(F)F)cc2)C1=O | 9.5% (inactive) |
| Cc1nc([N+](=O)[O-])nn1C12CC3CC(CC(Br)(C3)C1)C2 | 11.3% (inactive) |
| CN(C)c1ccnc(Oc2ccc(F)cc2)c1C#N | -15.3% (inactive) |
| COc1ccccc1CNC(=O)c1ccc(SC)cc1OC | 18.6% (inactive) |
| COc1ccc(C(=O)NN(C)c2nc(-c3ccccc3)cc(C)c2S(C)(=O)=O)cc1 | 16.7% (inactive) |
| Cc1ccc(-n2nc3ccc(NC(=O)/C=C/c4ccco4)cc3n2)cc1C | 46.8% (active) |
| O=C(Nc1ccccc1)c1ccccc1NC(=O)C(F)(F)F | -10.4% (inactive) |
| O=C(O)CSc1nccn1-c1cccc(Cl)c1 | -15% (inactive) |
| O=S(=O)(/N=C(/Nc1ccccn1)c1ccccc1)c1ccc(Cl)cc1 | 0.3% (inactive) |
| O=C(/C=C/Nc1ccccc1)c1cnc(-c2ccccc2)s1 | -1.5% (inactive) |
| COc1ccc(CCNC(=O)CSc2nnc(-c3cccc(F)c3)o2)cc1OC | 11.2% (inactive) |
| COc1cccc(-c2nnc(SCCOc3ccc4c(C)cc(=O)oc4c3)o2)c1 | 0.7% (inactive) |
| CCCSC(=S)NC1CCS(=O)(=O)C1 (stereo not drawn) | 4.3% (inactive) |
| CCNC(=O)c1sccc1-n1cccc1 | 32% (inactive) |
| O=C(c1ccccc1)C(Cn1cncn1)C(Sc1ccccc1)c1ccccc1 (stereo not drawn) | 0.1% (inactive) |
| CCOc1ccc(NC(=O)Nc2cc(C)ccc2OC)cc1 | 11.7% (inactive) |
| Cc1ccc2c(c1)-c1c(ssc1=S)C(C)(C)N2C(=O)CN1C(=O)c2ccccc2C1=O | -19.4% (inactive) |
| COCCn1c(SCc2nnc(-c3ccc(OC)c(OC)c3)o2)nc2sc3c(c2c1=O)CCC3 | -4.9% (inactive) |
| c1ccc(CSc2nnc(-c3ccco3)n2Cc2ccccc2)cc1 | -1.6% (inactive) |
| COc1cc(/C=N/NC(=O)Nc2ccccc2)ccc1OCCOc1ccccc1C | 51.1% (active) |
| C=CCn1c(N)c(S(=O)(=O)c2cccs2)c2nc3ccccc3nc21 | -6.6% (inactive) |
| O=C(Nc1ccccc1)c1ccc2c(c1)OCO2 | -10.7% (inactive) |
| Cc1ccc(C)c(N2C(=O)CS/C2=N\NC(=O)c2ccccc2Cl)c1 | 10.4% (inactive) |

| Structure (SMILES) | inhibition |
| --- | --- |
| O=C(CSCc1ccccc1Cl)NNC(=O)c1ccccc1 | 2.9% (inactive) |
| O=C(Cc1ccc(-n2c(=O)[nH]c3ccccc3c2=O)cc1)N1CCN(c2cccc(Cl)c2)CC1 | 1.3% (inactive) |
| CCOc1ccc(NC(=O)CCS(=O)(=O)c2ccc3c(c2)CCCN3C(=O)CC)cc1 | 0.8% (inactive) |
| CCOC(=O)N1CCN(C(c2cccnc2)c2ccc3cccnc3c2O)CC1 (stereo not drawn) | 9.9% (inactive) |
| CCCCCCC12CCC(C(=O)O)(CC1)CC2 | 25.1% (inactive) |
| COCCNS(=O)(=O)c1cc(Br)ccc1OC | -35.9% (inactive) |
| c1ccc(-n2nnnc2NC2CCCCCC2)cc1 | -15.1% (inactive) |
| CCOC(=O)N1CCN(C(=O)CSc2ccc(Cl)cc2)CC1 | -18.1% (inactive) |
| CCC(=O)Nc1cccc(NC(=O)c2cccnc2)c1 | 7.8% (inactive) |
| CC(=O)Nc1ccc(N2C(=O)CCC2=O)cc1C | 8.8% (inactive) |
| Cc1ccc2nc(SCc3nnc(-c4ccccc4[N+](=O)[O-])o3)c(C#N)cc2c1 | 6% (inactive) |
| C=CCn1c(N)c(C(=O)OCC(C)C)c2nc3ccccc3nc21 | 94.4% (active) |
| CCOc1ccc(-n2c(N)c(C(=O)NCC3CCCO3)sc2=S)cc1 (stereo not drawn) | -3.3% (inactive) |
| CC(=O)c1ccc(Oc2cc(C)nc(-n3nc(C)cc3C)n2)cc1 | 75.8% (active) |
| CS(=O)(=O)c1sc2nc(-c3ccccc3)cc(-c3ccccc3)c2c1N | -20.3% (inactive) |
| CC1(C)Cc2c(C#N)c(SCc3nc4ccccc4[nH]3)nc(N3CCOCC3)c2CO1 | 7.1% (inactive) |
| Cc1c(NC(=O)/C=C/C(=O)O)cccc1[N+](=O)[O-] | 3.3% (inactive) |
| Cc1cccc(NC(=O)C(C)N2C(=O)C3C4CC(C(Br)C4Br)C3C2=O)c1 (stereo not drawn) | 8.5% (inactive) |
| CCOC(=O)C(=O)Nc1nc(-c2ccccc2)c(CC)s1 | 4.9% (inactive) |
| COc1cc(NS(=O)(=O)c2ccc(N/C=C(\C=O)c3nc4cc(Cl)ccc4o3)cc2)nc(OC)n1 | -2.6% (inactive) |
| CCc1ccc(/C=N/NC(=O)c2ccc(OC3CCCC3)cc2)s1 | -3.5% (inactive) |
| CCc1nnc(NC(=O)CSc2nc3ccccc3c(=O)n2CCCOC)s1 | 1.6% (inactive) |
| Cc1ccc(NC(=S)Nc2ncccc2C)c(C)c1 | 2.5% (inactive) |
| CCOC(=O)Cc1csc(NC(=O)CSc2nnc(-c3cccnc3)n2Cc2ccco2)n1 | 15.6% (inactive) |
| COc1ccc(/C=N\NC(=O)c2sc(N)nc2C)cc1OC | -10.1% (inactive) |

| Structure (SMILES) | inhibition |
| --- | --- |
| CCCCNC(=O)CSc1nc2n[nH]c(C)c2c(=N)n1-c1cccc(Cl)c1C | 10.7% (inactive) |
| Cc1cccc(N=C2NC(=O)CS2)c1C | 97.1% (active) |
| O=C(CSc1ncnc2c1cnn2CCc1ccccc1)Nc1ccc(F)cc1 | 1.7% (inactive) |
| CCOC(=O)c1c(N=CN(C)C)c(C#N)c2n1CCCC2 | 8.7% (inactive) |
| O=C(/C=C/c1ccco1)Nc1cccc(-c2nc3ccccc3[nH]2)c1 | 9.8% (inactive) |
| S=C(NCc1cccs1)Nc1ccc(Cl)cc1 | -27.9% (inactive) |
| CCC(C)(C)n1nnnc1CN1CCN(c2nc3ccc(C)cc3cc2C#N)CC1 | 3.1% (inactive) |
| COC(=O)c1cc(OC)c(OC)cc1NC(=O)CSc1ccc(C)cc1 | -25% (inactive) |
| O=S(=O)(NCc1cccnc1)c1ccc(Cl)nc1 | 0.2% (inactive) |
| COc1ccc(C(F)(F)F)cc1N/C=C\c1nnnn1-c1ccc(C)cc1 | 16.2% (inactive) |
| CC(C)C(=O)N1CCN(c2nc(-c3ccccc3)c3c(c2C#N)CC(C)(C)OC3)CC1 | 36.7% (active) |
| CCOc1ccccc1NC(=O)c1cccnc1 | -0.4% (inactive) |
| Cc1cc(=O)oc2cc(OCC3CC(c4ccccc4Cl)=NO3)ccc12 (stereo not drawn) | 59.7% (active) |
| O=C(CS(=O)(=O)c1cn(Cc2cccc(F)c2)c2ccccc12)N1CCCCC1 | 50.1% (active) |
| CC1CC(C)CN(S(=O)(=O)c2cccc(C(=O)N3C(=O)c4cccc(N)c4C3=O)c2)C1 (stereo not drawn) | -20.1% (inactive) |
| C=CCOC(=O)C1=C(C)NC(C)=C(C(=O)OCC=C)C1c1cccs1 | 3.8% (inactive) |
| CCOC(=O)c1c(NC(=S)Nc2ccccc2)sc2c1CCN(C)C2 | 12.8% (inactive) |
| Cc1cc(C)cc(OCC(=O)Nc2nc3ccc([N+](=O)[O-])cc3s2)c1 | 21.3% (inactive) |
| C/C(=C\C(=O)c1cccnc1)Nc1ccc(C)c(C)c1 | 89.1% (active) |
| CC(C)=CC(=O)Nc1nnc(-c2ccc(F)cc2)s1 | 6.5% (inactive) |
| COc1ccc(Nc2ncc(C(=O)N3CCN(c4ccccc4OC)CC3)c3ccccc23)cc1 | 26.1% (inactive) |
| CC(C)c1nc(N2CCOCC2)c(C#N)c2c1COC(C)(C)C2 | -40.7% (inactive) |
| COC(=O)C(NC(=O)c1ccc(OC)cc1)(Nc1ncc(S(=O)(=O)c2ccc([N+](=O)[O-])cc2)s1)C(F)(F)F (stereo not drawn) | -3.1% (inactive) |

— PubChem BioAssay AID802 (Columbia University Molecular Screening Center, 2007)
